Screening results as filed in PubChem BioAssay.
DT40 TDP1 no CPT – qHTS for Inhibitors of human tyrosyl-DNA phosphodiesterase 1 (TDP1): qHTS in cells in absence of CPT | hit rate 15% among 420,000 | DT40 Tdp1-/- hTDP1 cells, no CPT, ATP luminescence, 48 h | Potency, µM (series often up to 46.2 µM), most hits filed as inhibitors | AID 686978, 2013; note: nearly all actives have a fitted effect of over 55% in size
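Chicken DT40 Tdp1-/- cells stably complemented with human TDP1 were seeded at 400 cells/well with DMSO in place of 20 nM camptothecin. After compound pinning, cells grew at least 48 hr at 37 °C; viability read by CellTiter-Glo luminescence.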
DT40 TDP1 CPT – qHTS for Inhibitors of human tyrosyl-DNA phosphodiesterase 1 (TDP1): qHTS in cells in presence of CPT. chicken DT40 Tdp1-/-;hTDP1 cells + 20 nM CPT, ATP luminescence, 48 h. AID 686979, 2013. Potency, µM (top dose mostly 46.2 µM), usual class: inhibitors. hit rate 12% among 420,000; note: nearly all actives have a fitted effect of over 55% in size
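Cell growth measured by CellTiter-Glo luminescence after a minimum 48 h, 37 C compound exposure with 20 nM CPT in Tdp1-knockout DT40 cells stably expressing hTDP1, seeded 400/well; qHTS titration format.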
HT1080 IDH1KD tx – qHTS for induction of synthetic lethality in tumor cells producing 2HG: qHTS for the HT-1080-IDH1KD cell line; HT-1080 IDH1 knockdown viability, ATP luminescence, 48 h; Potency, µM (series often up to 46.1 µM), actives largely listed as cytotoxic; hit rate 2% among 360,000; AID 686971, 2013
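Viability of IDH1-knockdown HT-1080 fibrosarcoma cells was assessed by CellTiter-Glo after 48 h at 37 °C with titrated compound; concentration-effect curves were classified by fit quality and response size.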
TGFb inhibitor – qHTS for Inhibitors of TGF-b | hit rate 1.2% among 410,000 | AID 588855, 2011 | Potency, µM (doses to about 46.1 µM), hits mostly inhibitors | HepG2 CAGA-GFP TGF-b/SMAD3 reporter, GFP fluorescence, 18 h; TGF-beta stimulated, 500 pg/mL final; note: nearly all actives have a fitted effect of over 65% in size
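Smad-responsive CAGA-GFP expression was quantified in HEPG2 cells exposed to compounds and 500 pg/mL final TGF-beta for 18 h at 37 degrees C; unstimulated wells defined full inhibition.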
HT1080-NT tox – qHTS for induction of synthetic lethality in tumor cells producing 2HG: qHTS for the HT-1080-NT fibrosarcoma cell line; HT-1080-NT fibrosarcoma viability, CellTiter-Glo ATP luminescence, 48 h; Potency, µM (top dose mostly 46.1 µM), hits mostly cytotoxic; hit rate 1.6% among 360,000; AID 686970, 2013;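 note: NT is the 2HG producing partner of a matched IDH1 knockdown line; nearly all actives have a fitted effect of over 55% in size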
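Viability of the 2HG-overproducing fibrosarcoma line after 48 hours of compound exposure at 37 degrees C was determined by luminescence with CellTiter-Glo, and concentration-effect curves were then fitted and categorized.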
HepG2 tox – qHTS for Inhibitors of TGF-b: Cytotox Counterscreen | HepG2 CAGA-GFP viability, ATP luminescence, 18 h | Potency, µM (highest dose often 46.1 µM), most hits filed as cytotoxic | hit rate 0.76% among 410,000
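HepG2 CAGA-GFP cells (1000/well, DMEM with 1% FBS) received compound, then TGF-beta at 500 pg/mL final, and were incubated 18 hours at 37 degrees C. Viability was read by CellTiter-Glo luminescence. Media-only wells were set as complete cell-killing and DMSO as no toxicity.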
Each line names hits and unclear results; the compound was inactive in the other large screens. This is a sample that favours compounds with a hit; in the whole collection about 17% have one here. Calls come from the whole dose curve; as a rule, active = well fitted curve in the direction sought with a large enough effect; inconclusive = small, poorly fitted or top-dose-only effect, or another doubt; inactive = no such curve, though single readings can be large; an effect the other way counts as inactive or inconclusive.

C#CCOc1ccc(/C=C2\SC(=S)N(Cc3cccnc3)C2=O)cc1	DT40 TDP1 no CPT 4.6µM, DT40 TDP1 CPT 3.3µM, HT1080 IDH1KD tx inconclusive, TGFb inhibitor inconclusive
O=[N+]([O-])c1ccc(N2CCNCC2)cc1Sc1nc2ccccc2[nH]1	DT40 TDP1 no CPT 23µM, DT40 TDP1 CPT inconclusive, HT1080 IDH1KD tx inconclusive
C/C(=N\NC(=O)c1ccc(-c2ccccc2)cc1)C1C(=O)c2ccccc2C1=O	DT40 TDP1 no CPT 20.6µM, DT40 TDP1 CPT 20.6µM, TGFb inhibitor 12.6µM
O=C1c2oc3ccc(Cl)cc3c(=O)c2C(c2ccccn2)N1CCCN1CCOCC1 (stereo not drawn)	DT40 TDP1 no CPT 29µM, DT40 TDP1 CPT 23µM
CCN1CCN(c2ncc3c(n2)CC(c2ccc(OC)c(OC)c2)CC3=O)CC1 (stereo not drawn)	DT40 TDP1 no CPT 15µM, DT40 TDP1 CPT 23µM, HT1080 IDH1KD tx 13µM, HT1080-NT tox 11µM
COc1cc(=O)n2c(c1C(=O)NC(C)c1ccco1)CCN(C(=O)c1ccc3c(c1)OCCO3)CC2 (stereo not drawn)	none (no result: HT1080 IDH1KD tx, TGFb inhibitor, HT1080-NT tox, HepG2 tox)
c1ccc(CN2C3=NCCN3c3ccccc32)cc1	none
CC[n+]1c(/C=C2\Sc3ccccc3N2C)ccc2cccc(C)c21	DT40 TDP1 no CPT 0.52µM, DT40 TDP1 CPT 0.52µM, HT1080 IDH1KD tx 10µM, HT1080-NT tox 13µM
Cc1ncc2c(c1CNC(=O)c1ccc3c(c1)OCO3)CCN(C(=O)c1ccc3ccccc3c1)C2	none (no result: HT1080 IDH1KD tx, TGFb inhibitor, HT1080-NT tox, HepG2 tox)
Cc1ccc(/C=C/C(=O)Nc2ccc(N(C)C)cc2)o1	DT40 TDP1 no CPT inconclusive, DT40 TDP1 CPT 21µM
O=C(CN1C(=O)COc2ccccc21)N1CCN(C2CCCCC2)CC1	none
CC(C)c1ccc2[nH]c(O)c(N=NC(=O)c3cccc(S(=O)(=O)Nc4ccccc4Cl)c3)c2c1	none
CCCN(CCC)CCCNC(=O)c1ccc2c(Cl)c3c(nc2c1)CCC3	DT40 TDP1 no CPT 18µM, DT40 TDP1 CPT inconclusive, HT1080 IDH1KD tx 21µM, HT1080-NT tox inconclusive
CCc1ccc2[nH]c(=O)c(CN(CCCN3CCOCC3)C(=O)Nc3cccc(Cl)c3)cc2c1	DT40 TDP1 no CPT 15µM, DT40 TDP1 CPT inconclusive, HT1080 IDH1KD tx inconclusive, TGFb inhibitor inconclusive, HT1080-NT tox inconclusive
O=C(CSC1=NCCN1)NC(c1ccccc1)c1ccccc1	DT40 TDP1 no CPT 21µM, DT40 TDP1 CPT inconclusive, HT1080 IDH1KD tx inconclusive, TGFb inhibitor inconclusive, HT1080-NT tox inconclusive
Cc1ccnc(SCC(=O)c2ccc(Br)cc2)c1C#N	DT40 TDP1 no CPT 21µM, DT40 TDP1 CPT inconclusive
COc1ccccc1CNC(=O)Cn1ncn2c(cc3sccc32)c1=O	none (no result: HT1080 IDH1KD tx, HT1080-NT tox)
O=C1CC(c2ccc(F)cc2)Cc2nc(N3CCN(c4ccccc4)CC3)ncc21 (stereo not drawn)	DT40 TDP1 no CPT inconclusive, DT40 TDP1 CPT inconclusive
CC1(C)CC(=O)C=C(c2ccc(CO)cc2)C1=O	none
Cc1c(CCNC(=O)C(C)(C)C)sc2nc(-c3ccc(F)cc3)nn12	DT40 TDP1 no CPT 26µM, DT40 TDP1 CPT inconclusive (no result: HT1080 IDH1KD tx, TGFb inhibitor, HT1080-NT tox)
O=C(NC1CCCc2c1cnn2-c1cc(F)cc(F)c1)c1ccncc1 (stereo not drawn)	none
CC(C)(C)N1CC(C(=O)Nc2ccc(S(=O)(=O)N3CCCCC3)cc2)CC1=O (stereo not drawn)	DT40 TDP1 no CPT 1.6µM, DT40 TDP1 CPT inconclusive
COc1c(C)cc(C(=O)C2CCCN(C(=O)c3cccc(-n4cccn4)c3)C2)cc1C (stereo not drawn)	DT40 TDP1 no CPT inconclusive, DT40 TDP1 CPT inconclusive
Cc1nc2c(nnn2Cc2ccccc2Cl)c(=O)[nH]1	none
Nc1nnc(-c2ccc([N+](=O)[O-])o2)s1	DT40 TDP1 no CPT 9.2µM, DT40 TDP1 CPT 18µM, TGFb inhibitor inconclusive, HT1080-NT tox 23µM
CN(Cc1ccccc1)c1ccc(C(CC(N)=O)NC(=O)Cc2cccc3ccccc23)cc1[N+](=O)[O-] (stereo not drawn)	TGFb inhibitor inconclusive
O=[N+]([O-])c1ccc(Cc2ccccn2)c([N+](=O)[O-])c1	DT40 TDP1 CPT inconclusive
O=C(NC(NC1CCS(=O)(=O)C1)C(Cl)(Cl)Cl)c1ccc(Br)cc1 (stereo not drawn)	DT40 TDP1 no CPT 7.31µM, DT40 TDP1 CPT 8.2µM, HT1080 IDH1KD tx inconclusive, TGFb inhibitor inconclusive, HT1080-NT tox inconclusive
CC1CCN(C(=O)COc2cccc3c2CCN(Cc2ccccc2)C3=O)CC1	DT40 TDP1 no CPT inconclusive
C=CCN1C(=O)C(CC(=O)Nc2ccc(OCCC)cc2)N(CCCN2CCN(Cc3ccccc3)CC2)C1=S (stereo not drawn)	DT40 TDP1 no CPT 21µM, DT40 TDP1 CPT 23µM, HT1080 IDH1KD tx 16µM, TGFb inhibitor inconclusive, HT1080-NT tox 16µM
Cc1nc(N2CCCC2)c2nnn(Cc3ccccc3Cl)c2n1	DT40 TDP1 no CPT 26µM, DT40 TDP1 CPT 13µM
Cc1ccc(C(=O)CSc2nsc(C)c2C#N)cc1	DT40 TDP1 CPT inconclusive
Cc1cccc(N2CCN(C(=O)C(Cc3ccccc3)n3cccc3)CC2)c1C (stereo not drawn)	DT40 TDP1 no CPT 16µM, DT40 TDP1 CPT 18µM, HT1080 IDH1KD tx inconclusive, TGFb inhibitor inconclusive
CCc1cc2c(cc3c(=O)n(CC(=O)N4CCCCC4)nc(CC)n32)s1	DT40 TDP1 no CPT inconclusive, DT40 TDP1 CPT inconclusive (no result: HT1080 IDH1KD tx, HT1080-NT tox)
O=C1N=c2ccccc2=C1c1c(O)n(-c2cccc(F)c2)[nH]c1=O	DT40 TDP1 no CPT inconclusive, DT40 TDP1 CPT 20.6µM
CN(C1CCCCC1)S(=O)(=O)c1ccc(C(=O)N2CCN(c3nc4ccccc4s3)CC2)cc1	DT40 TDP1 no CPT 15µM, DT40 TDP1 CPT 23µM
O=C(Nc1ccc(Cl)c([N+](=O)[O-])c1)ONC1=NCCCCC1	DT40 TDP1 no CPT 13µM, DT40 TDP1 CPT inconclusive
Cc1[nH]c2ccccc2c1/C=N/Nc1nc(Nc2ccc(F)cc2)nc(N2CCOCC2)n1	none
COc1ccc(C2C(=O)N(C3CCCCCC3)CC(=O)N2Cc2ccc(C)cc2)cc1OC (stereo not drawn)	DT40 TDP1 no CPT 23µM, DT40 TDP1 CPT 23µM (no result: HT1080 IDH1KD tx, HT1080-NT tox)
C#CCN(Cc1ccccc1)S(=O)(=O)C=C	DT40 TDP1 no CPT inconclusive, DT40 TDP1 CPT 25µM, TGFb inhibitor inconclusive
Cc1c(CN2CCC(C(=O)Nc3ccc(Oc4ccccc4)nc3)CC2)cnn1C	none
COc1ccc(C2CC(=O)c3cnc(N4CCN(Cc5ccccc5)CC4)nc3C2)cc1 (stereo not drawn)	DT40 TDP1 no CPT 23µM, DT40 TDP1 CPT inconclusive
